# Reference: paper PMC7862700, “An all-to-all approach to the identification of sequence-specific readers for epigenetic DNA modifications on cytosine”
# Key:
# Test in all cases: DAPPL (digital affinity profiling via proximity ligation, sequencing); 10 mM Tris-HCl pH 7.5, 50 mM NaCl, 1 mM DTT, 4% glycerol, room temperature, 30 min; GST-TFs on glutathione beads, 16-mer random dsDNA library, 0.1% formaldehyde crosslink after washing; high values mean tight binding
# FEV = biological target: T1, FEV (Homo sapiens, UniProt Q99581 1-238); conditions: protein: recombinant; tags: N-terminal GST; dsDNA, one strand shown
# T1 sequence: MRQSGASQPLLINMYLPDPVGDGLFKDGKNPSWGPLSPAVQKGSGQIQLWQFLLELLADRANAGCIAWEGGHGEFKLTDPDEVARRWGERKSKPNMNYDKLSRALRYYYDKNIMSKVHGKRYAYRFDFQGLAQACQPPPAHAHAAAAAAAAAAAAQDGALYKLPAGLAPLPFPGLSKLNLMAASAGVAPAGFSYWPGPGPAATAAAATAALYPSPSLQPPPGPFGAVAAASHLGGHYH
# Summary of the method: (§1)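 The binding signal reported is, for every hexamer, its read frequency for a factor over its read frequency for the tag-only sample. Reads came from pools of yeast-expressed, GST-fused human transcription factors on glutathione beads, barcoded with DNA and mixed with that sample, which were incubated with 200 nmole of a random double-stranded 16-mer DNA library in Tris/NaCl/DTT/glycerol buffer at room temperature for 30 min. After washing, the pools were crosslinked with 0.1% formaldehyde, proximity-ligated with BsaI/T4 ligase for 1 h at 37 °C, PCR-amplified and sequenced on an Illumina NextSeq500.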
# ETV5 = ETV5 (Homo sapiens, UniProt P41161 1-510); conditions: protein: recombinant; tags: N-terminal GST; dsDNA, one strand shown
# Summary of the method: as §1
# HSF1 = HSF1 (Homo sapiens, UniProt Q00613 1-529); conditions: protein: recombinant; tags: N-terminal GST; chain copies: 3; dsDNA, one strand shown
# Summary of the method: as §1
# SPIC = biological target: T2, SPIC (Homo sapiens, UniProt Q8N5J4 1-248); conditions: protein: recombinant; tags: N-terminal GST; dsDNA, one strand shown
# T2 sequence: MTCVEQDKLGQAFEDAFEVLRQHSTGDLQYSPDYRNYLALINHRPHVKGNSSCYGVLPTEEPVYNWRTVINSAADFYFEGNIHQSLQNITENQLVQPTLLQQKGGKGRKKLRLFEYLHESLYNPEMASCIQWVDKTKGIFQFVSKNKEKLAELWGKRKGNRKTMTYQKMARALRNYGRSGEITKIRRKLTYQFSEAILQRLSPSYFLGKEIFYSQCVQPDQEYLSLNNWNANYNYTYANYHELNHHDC
# Summary of the method: as §1
# ELF4 = ELF4 (Homo sapiens, UniProt Q99607 1-663); conditions: protein: recombinant; tags: N-terminal GST; dsDNA, one strand shown
# Summary of the method: as §1
# ELK4 = biological target: T3, ELK4 (Homo sapiens, UniProt P28324-2 1-405); conditions: protein: recombinant; tags: N-terminal GST; dsDNA, one strand shown
# T3 sequence: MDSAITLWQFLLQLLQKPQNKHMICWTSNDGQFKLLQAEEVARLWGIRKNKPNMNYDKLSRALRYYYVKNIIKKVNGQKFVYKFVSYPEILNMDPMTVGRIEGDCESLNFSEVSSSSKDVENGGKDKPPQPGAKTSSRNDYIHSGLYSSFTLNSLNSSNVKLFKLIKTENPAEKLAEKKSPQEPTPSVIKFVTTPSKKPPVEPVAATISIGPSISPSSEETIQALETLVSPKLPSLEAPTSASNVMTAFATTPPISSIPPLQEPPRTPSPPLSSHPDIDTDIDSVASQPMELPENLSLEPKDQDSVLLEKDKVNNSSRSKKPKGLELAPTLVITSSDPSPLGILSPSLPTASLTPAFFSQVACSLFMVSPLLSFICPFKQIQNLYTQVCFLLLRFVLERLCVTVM
# Summary of the method: as §1
# ETV2 = biological target: T4, ETV2 (Homo sapiens, UniProt O00321 1-342); conditions: protein: recombinant; tags: N-terminal GST; dsDNA, one strand shown
# T4 sequence: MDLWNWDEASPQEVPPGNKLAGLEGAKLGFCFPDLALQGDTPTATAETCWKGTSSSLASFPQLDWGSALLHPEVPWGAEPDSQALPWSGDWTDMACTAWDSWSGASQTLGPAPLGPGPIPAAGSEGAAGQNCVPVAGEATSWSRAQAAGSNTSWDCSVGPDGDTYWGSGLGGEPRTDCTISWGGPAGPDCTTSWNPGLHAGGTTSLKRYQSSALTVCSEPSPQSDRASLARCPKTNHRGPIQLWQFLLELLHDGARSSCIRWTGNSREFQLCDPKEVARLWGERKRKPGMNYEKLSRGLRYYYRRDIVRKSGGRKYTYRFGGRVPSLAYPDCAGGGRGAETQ
# Summary of the method: as §1
# ELF3 = biological target: T5, ELF3 (Homo sapiens, UniProt P78545 1-371); conditions: protein: recombinant; tags: N-terminal GST; dsDNA, one strand shown
# T5 sequence: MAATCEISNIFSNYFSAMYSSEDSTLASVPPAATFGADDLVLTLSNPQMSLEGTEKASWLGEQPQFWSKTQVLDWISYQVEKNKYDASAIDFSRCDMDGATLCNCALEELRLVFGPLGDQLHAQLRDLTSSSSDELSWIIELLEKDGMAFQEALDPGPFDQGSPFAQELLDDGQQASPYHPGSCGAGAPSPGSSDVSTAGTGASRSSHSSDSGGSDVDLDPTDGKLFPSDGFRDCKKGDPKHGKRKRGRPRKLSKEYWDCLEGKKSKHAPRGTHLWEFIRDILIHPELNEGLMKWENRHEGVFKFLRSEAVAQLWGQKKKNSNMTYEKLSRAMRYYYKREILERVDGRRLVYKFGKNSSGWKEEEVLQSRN
# Summary of the method: as §1
# ETV1 = ETV1 (Homo sapiens, UniProt P50549 1-477); conditions: protein: recombinant; tags: N-terminal GST; dsDNA, one strand shown
# Summary of the method: as §1
# ETV1, sequence (P50549 whole entry): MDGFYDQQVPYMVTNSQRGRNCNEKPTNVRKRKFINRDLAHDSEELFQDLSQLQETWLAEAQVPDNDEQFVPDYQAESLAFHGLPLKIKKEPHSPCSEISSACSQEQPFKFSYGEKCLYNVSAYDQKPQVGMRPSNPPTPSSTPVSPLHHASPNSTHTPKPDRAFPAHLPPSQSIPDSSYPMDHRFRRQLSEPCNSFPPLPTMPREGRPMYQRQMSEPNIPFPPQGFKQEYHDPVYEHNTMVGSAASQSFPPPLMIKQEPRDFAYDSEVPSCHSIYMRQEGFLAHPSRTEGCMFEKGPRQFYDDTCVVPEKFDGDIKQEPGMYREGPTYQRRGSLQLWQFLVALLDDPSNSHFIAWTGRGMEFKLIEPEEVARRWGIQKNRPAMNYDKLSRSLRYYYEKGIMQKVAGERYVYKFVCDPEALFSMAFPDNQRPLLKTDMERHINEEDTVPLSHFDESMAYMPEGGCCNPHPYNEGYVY
# ELF4, sequence (Q99607 whole entry): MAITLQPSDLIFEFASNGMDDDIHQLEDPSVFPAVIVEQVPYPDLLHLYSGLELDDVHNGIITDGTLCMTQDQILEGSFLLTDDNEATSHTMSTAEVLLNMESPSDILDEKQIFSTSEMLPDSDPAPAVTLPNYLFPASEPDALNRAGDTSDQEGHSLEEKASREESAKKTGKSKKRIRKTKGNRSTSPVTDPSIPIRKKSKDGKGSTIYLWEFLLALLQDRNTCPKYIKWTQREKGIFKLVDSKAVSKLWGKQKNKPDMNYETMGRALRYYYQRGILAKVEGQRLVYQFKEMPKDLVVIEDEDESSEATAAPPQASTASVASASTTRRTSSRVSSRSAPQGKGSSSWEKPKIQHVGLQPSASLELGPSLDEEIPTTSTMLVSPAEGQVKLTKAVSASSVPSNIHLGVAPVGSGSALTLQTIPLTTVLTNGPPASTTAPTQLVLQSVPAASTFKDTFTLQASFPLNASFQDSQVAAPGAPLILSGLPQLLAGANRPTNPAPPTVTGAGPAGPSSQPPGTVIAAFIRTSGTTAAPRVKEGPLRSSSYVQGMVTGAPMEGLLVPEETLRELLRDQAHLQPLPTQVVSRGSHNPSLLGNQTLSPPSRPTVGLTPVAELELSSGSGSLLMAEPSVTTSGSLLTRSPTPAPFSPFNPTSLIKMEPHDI
# HSF1, sequence (Q00613 whole entry): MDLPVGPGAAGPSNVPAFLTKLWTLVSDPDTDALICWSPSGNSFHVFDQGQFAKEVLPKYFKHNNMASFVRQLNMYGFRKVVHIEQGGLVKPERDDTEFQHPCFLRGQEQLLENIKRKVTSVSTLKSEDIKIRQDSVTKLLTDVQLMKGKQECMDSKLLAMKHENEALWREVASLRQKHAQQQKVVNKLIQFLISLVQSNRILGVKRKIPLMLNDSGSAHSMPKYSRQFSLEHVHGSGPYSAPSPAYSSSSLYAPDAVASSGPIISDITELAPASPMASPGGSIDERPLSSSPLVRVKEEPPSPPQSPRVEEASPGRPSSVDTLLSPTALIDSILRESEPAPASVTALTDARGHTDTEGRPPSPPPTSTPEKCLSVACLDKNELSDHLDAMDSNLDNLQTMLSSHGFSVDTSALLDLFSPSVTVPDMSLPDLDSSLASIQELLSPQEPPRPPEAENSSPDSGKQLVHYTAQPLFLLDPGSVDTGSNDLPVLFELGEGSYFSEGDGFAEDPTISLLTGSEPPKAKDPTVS
# ETV5, sequence (P41161 whole entry): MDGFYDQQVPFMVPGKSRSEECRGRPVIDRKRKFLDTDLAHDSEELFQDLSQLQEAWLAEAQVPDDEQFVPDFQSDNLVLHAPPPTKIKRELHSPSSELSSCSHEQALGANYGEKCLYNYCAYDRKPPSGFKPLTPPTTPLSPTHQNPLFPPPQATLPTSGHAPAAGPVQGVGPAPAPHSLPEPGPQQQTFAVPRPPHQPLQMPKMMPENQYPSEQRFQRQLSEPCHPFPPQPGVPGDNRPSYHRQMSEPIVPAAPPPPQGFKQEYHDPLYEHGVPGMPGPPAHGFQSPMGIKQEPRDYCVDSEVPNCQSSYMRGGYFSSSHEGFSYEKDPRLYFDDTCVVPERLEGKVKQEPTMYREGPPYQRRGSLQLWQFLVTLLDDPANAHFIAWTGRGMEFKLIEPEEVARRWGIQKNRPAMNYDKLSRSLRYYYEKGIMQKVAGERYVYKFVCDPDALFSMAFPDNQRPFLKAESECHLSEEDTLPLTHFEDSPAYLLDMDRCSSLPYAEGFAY
sequence,measurement,setting,value
GCTATG,binding signal,FEV,"1.15 fold enrichment (6-mer frequency, TF over GST control)"
same,binding signal,ETV5,"1.13 fold enrichment (6-mer frequency, TF over GST control)"
same,binding signal,HSF1,"1.07 fold enrichment (6-mer frequency, TF over GST control)"
same,binding signal,SPIC,"1.22 fold enrichment (6-mer frequency, TF over GST control)"
same,binding signal,ELF4,"1.08 fold enrichment (6-mer frequency, TF over GST control)"
same,binding signal,ELK4,"1.15 fold enrichment (6-mer frequency, TF over GST control)"
same,binding signal,ETV2,"1.38 fold enrichment (6-mer frequency, TF over GST control)"
same,binding signal,ELF3,"1.18 fold enrichment (6-mer frequency, TF over GST control)"
same,binding signal,ETV1,"1.17 fold enrichment (6-mer frequency, TF over GST control)"
